Results published in the supplement of paper PMC6555819.

Key:
Experiment in all cases: PBM binding z-score (relative to random genomic background probes); higher = stronger binding; sequences stand for … in GC…GCGATTGACAGCGTAGAATGAAGG
[1] = system: PPARg:RXRa DBDmut IVT, anti-RXR (DBD mutation: RXRa K156A/R161A, NR concentration 270 nM, RXRa partner concentration 90 nM)
Outline: (§1)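 Probes were double-stranded and carried 34-nt variable regions with direct-repeat seeds, single-nucleotide variants, half-site ablations and random human genomic background sequences, printed on custom Agilent 4×180K protein-binding microarrays. Arrays were incubated 1 h with ligand-free nuclear receptor dimers in PBS pH 7.4, 2% milk, 0.02% Triton X-100, 1 mM DTT, 0.2 mg/mL BSA and 0.4 mg/ml salmon testes DNA. Antibodies against each partner (one per run) detected binding, and scanned fluorescence was regression-normalized. Binding z-scores use the random background probes as reference.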

[2] = system: PPARg:RXRa IVT, anti-PPARg (NR concentration 270 nM, RXRa partner concentration 90 nM)
Outline: as §1

[3] = system: PPARg DBDmut:RXRa IVT, anti-PPARg (DBD mutation: PPARg1 K132A/R137A, NR concentration 270 nM, RXRa partner concentration 90 nM)
Outline: as §1

[4] = system: PPARg DBDmut IVT, anti-PPARg (DBD mutation: PPARg1 K132A/R137A, NR concentration 270 nM)
Outline: as §1

[5] = system: PPARg homodimer (NR concentration 180 nM)
Outline: as §1

[6] = system: PXR:RXRa (NR concentration 270 nM, RXRa partner concentration 90 nM)
Outline: as §1

[7] = system: PXR homodimer (NR concentration 270 nM)
Outline: as §1

[8] = system: RARa:RXR (NR concentration 270 nM, RXRa partner concentration 90 nM)
Outline: as §1

[9] = system: RARa homodimer (NR concentration 270 nM)
Outline: as §1

[10] = system: RARb:RXRa (NR concentration 270 nM, RXRa partner concentration 90 nM)
Outline: as §1

[11] = system: RARb homodimer (NR concentration 270 nM)
Outline: as §1

[12] = system: RARg:RXRa (NR concentration 270 nM, RXRa partner concentration 90 nM)
Outline: as §1

[13] = system: RARg homodimer (NR concentration 270 nM)
Outline: as §1

[14] = system: RXRa DBDmut IVT, anti-RXR (DBD mutation: RXRa K156A/R161A, NR concentration 90 nM)
Outline: as §1

[15] = system: RXRa homodimer (NR concentration 180 nM)
Outline: as §1

[16] = system: THRa:RXRa (NR concentration 90 nM, RXRa partner concentration 90 nM)
Outline: as §1

[17] = system: THRa homodimer (NR concentration 90 nM)
Outline: as §1

[18] = system: VDR homodimer (NR concentration 270 nM)
Outline: as §1

Row | Sequence | PBM binding z-score [1] | PBM binding z-score [2] | PBM binding z-score [3] | PBM binding z-score [4] | PBM binding z-score [5] | PBM binding z-score [6] | PBM binding z-score [7] | PBM binding z-score [8] | PBM binding z-score [9] | PBM binding z-score [10] | PBM binding z-score [11] | PBM binding z-score [12] | PBM binding z-score [13] | PBM binding z-score [14] | PBM binding z-score [15] | PBM binding z-score [16] | PBM binding z-score [17] | PBM binding z-score [18]
1 | AATACAGGGTCATCGTATGCCAGAGTACGCACAG | 2.86 | 4.36 | 4.37 | 2.02 | 2.61 | 4.31 | 0.464 | 5.23 | 0.493 | 4.21 | 3.1 | 5.61 | 4.95 | 3.42 | 6.33 | 3.67 | 1.21 | 3.64
2 | ACTTACGGGTCAACGAGCTTATAGCACGCGTATA | 3.07 | 3.31 | 0.724 | 0.908 | 1.42 | 3.19 | -0.152 | 4.16 | 0.825 | 4 | 2.92 | 5.34 | 5.01 | 1.56 | 6.14 | 2.46 | 0.0469 | 0.846
3 | GGAACGAAGGCATTCGAGTTGATAGCATGGCGAT | -0.318 | -0.69 | -0.596 | -0.862 | -1.41 | -0.315 | -0.602 | -0.623 | -0.628 | -0.659 | -0.976 | -0.479 | -0.164 | -0.552 | -0.562 | 0.655 | -1.68 | -0.0499
4 | GATACAGGGTCAGCTAGAAGCCAGAGTATGGAAA | 1.32 | 2.21 | -0.0163 | -0.227 | 2.08 | 1.64 | 0.0123 | 2.84 | -0.0258 | 3.78 | 2.56 | 4.59 | 4.35 | 1.28 | 4.19 | 2.53 | 0.406 | 0.338
5 | ATCTCTAGGTAACCAAGTTCAATGAATGCCGAAC | 3.3 | 3.19 | 0.675 | 1.22 | 1.22 | 2.72 | 3.6 | 1.33 | 1.18 | 1.43 | 1.68 | 0.955 | 1.08 | 1.64 | 0.925 | 1.89 | 0.952 | 3.84
6 | CCAGTCAGGTGAAAGGTAACTCAGTCTGGTACGC | 3.47 | 3.78 | -0.52 | -0.877 | 1.17 | 0.577 | -0.2 | 1.58 | 0.202 | 1.55 | 0.929 | 1.2 | 0.727 | 0.124 | 1.42 | 1.95 | 1.04 | -0.00335
7 | CCTAGTTGGTCAAGGTCGCACACGCTATAGGTAC | 1.4 | 1.87 | 0.308 | 0.288 | 1.55 | 1.57 | 1.04 | 1.69 | 0.482 | 2.43 | 2.39 | 1.87 | 2.27 | 0.634 | 1.83 | 2.64 | 1.75 | 2.3
8 | AATACAGGGTCACTAGGCCAGGGTAGGTACGAAT | 3.28 | 6 | 2.53 | 1.9 | 2.35 | 3.05 | 0.325 | 3.76 | 1.02 | 4.23 | 3.44 | 4.88 | 4.64 | 2.33 | 5.25 | 3.41 | 1.34 | 2.71
